SMILES strings stand for the structures. Records with an inconclusive call do not appear. The source made the active and inactive calls. Calls come from the whole dose curve; as a rule, active = well fitted inhibition curve with a large enough effect; inconclusive = small, poorly fitted or top-dose-only effect; inactive = flat fitted curve, though single readings scatter.

Assay in all cases: qHTS profiling for inhibitors of Plasmodium falciparum proliferation (AID 504749); note: nearly all actives have a fitted effect of over 60% in size
Common to all, as to conditions: P. falciparum in erythrocytes, SYBR Green DNA, 72 h; series mostly up to 28.7 µM
For orientation: qHTS replaces the single test concentration by a dilution series.

The test system of assay [1] is N140. In short, it runs like this:
(§1)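 Three-day growth assay of blood-stage parasites in erythrocytes (0.3% parasitemia, 2.5% hematocrit) at 37 C, 5% CO2, quantified by SYBR Green DNA staining after overnight detergent lysis.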

The test system of assay [2] is P93_24. In short, it runs like this: as §1
The subject of assay [3] is P94_40. In short, it runs like this:
as §1

Assay [4] deals with PAD. In short, it runs like this:
as §1

In assay [5] the test system is PC15. The method in brief:
as §1

Assay [6] concerns PC26. In short, it runs like this: as §1
The subject of assay [7] is PC49. In short, it runs like this: as §1
Assay [8] deals with SC27B. The method in brief: as §1
Assay [9] deals with TAB109. The method in brief: as §1
The subject of assay [10] is TAB113. The method in brief:
as §1
Potency is the fitted concentration of half-maximal effect.

With `CC(=O)NC(Cc1ccccc1)C(=O)O` (centres undefined), the Potency entry in assay [1], in assay [2], in [3], in [4], in assay [5] and in [6] was “inactive” throughout. For the same compound, the Potency entry in assay [7], in assay [8], in [9] and in assay [10] was “inactive” throughout.
For the compound `O=C(O)COc1nn(Cc2ccccc2)c2ccccc12`, the Potency result in assay [1], in assay [2], in [3], in assay [4], in assay [5] and in assay [6] was “inactive” throughout. For the same compound, the Potency result in assay [7], in [8], in [9] and in assay [10] was “inactive” throughout.
As for `O=C(O)[C@@H]1CSCN1`, the Potency entry in assay [1], in assay [2], in assay [3], in assay [4], in assay [5] and in [6] was “inactive” throughout. The Potency result in assay [7], in [8], in assay [9] and in assay [10] was “inactive” throughout.
In the case of `C#CCN(C)Cc1ccccc1`, the Potency result in assay [1], in [2], in [3], in assay [4], in assay [5] and in assay [6] was “inactive” throughout. Moreover, the Potency entry in assay [7], in assay [8], in assay [9] and in assay [10] was “inactive” throughout.
Turning to `CC[C@@]1(c2ccccc2)NC(=O)N(C)C1=O`, the Potency result in assay [1], in assay [2], in assay [3], in assay [4], in assay [5] and in assay [6] was “inactive” throughout. For the same compound, the Potency result in assay [7], in [8], in assay [9] and in [10] was “inactive” in each case.
Take `CCCCN1CCCC[C@H]1C(=O)Nc1c(C)cccc1C`: the Potency entry in assay [1], in assay [2], in assay [3], in [4], in assay [5] and in [6] was “inactive” in each case. Moreover, the Potency result in assay [7], in [8], in assay [9] and in assay [10] was “inactive” each time.
In the case of `CC(=O)Nc1ccc(/C=N/NC(N)=S)cc1`, the Potency entry in assay [1], in assay [2], in [3], in assay [4], in assay [5] and in assay [6] was “inactive” each time. The Potency entry in assay [7], in assay [8], in [9] and in assay [10] was “inactive” in each case.
On to `O=C(O)c1ccccc1-c1ccc(C(F)(F)F)cc1`, for which the Potency result in assay [1], in assay [2], in assay [3], in [4], in [5] and in assay [6] was “inactive” each time. The Potency result in assay [7], in assay [8], in [9] and in [10] was “inactive” in each case.
Turning to `Cc1cc2c(cc1S(N)(=O)=O)S(=O)(=O)CCC2`, the Potency result in [1], in assay [2], in [3], in assay [4], in assay [5] and in assay [6] was “inactive” each time. In addition, the Potency entry in [7], in assay [8], in assay [9] and in assay [10] was “inactive” throughout.
In the case of `CCCCC(CC)COC(=O)c1ccccc1O` (centres undefined), the Potency result in assay [1], in assay [2], in [3], in [4], in [5] and in assay [6] was “inactive” each time. The Potency result in [7], in assay [8], in assay [9] and in assay [10] was “inactive” throughout.
Turning to `Cc1cc(CC(=O)O)n(C)c1C(=O)c1ccc(Cl)cc1`, the Potency result in [1], in assay [2], in assay [3], in assay [4], in [5] and in assay [6] was “inactive” each time. Further, the Potency result in assay [7], in [8], in assay [9] and in [10] was “inactive” each time.
For `O=C(O)c1ccccc1O`, the Potency result in assay [1], in [2], in assay [3], in assay [4], in assay [5] and in assay [6] was “inactive” in each case. The Potency entry in assay [7], in assay [8], in assay [9] and in assay [10] was “inactive” each time.
For the compound `COc1cc(C(=O)N2CCOCC2)cc(OC)c1OC`, the Potency result in assay [1], in assay [2], in [3], in assay [4], in assay [5] and in assay [6] was “inactive” throughout. Besides, the Potency result in [7], in assay [8], in [9] and in assay [10] was “inactive” throughout.
On to `COC(=O)C1=C(C)NC(C)=C(C(=O)OC)C1c1ccccc1[N+](=O)[O-]`, for which the Potency entry in assay [1], in assay [2], in assay [3], in assay [4], in [5] and in [6] was “inactive” in each case. Besides, the Potency entry in assay [7], in assay [8], in assay [9] and in assay [10] was “inactive” in each case.
Consider `O=C1OC(OC(=O)c2cccnc2Nc2cccc(C(F)(F)F)c2)c2ccccc21` (centres undefined), for which the Potency entry in assay [1], in assay [2], in [3], in assay [4], in assay [5] and in [6] was “inactive” each time. The Potency entry in [7], in assay [8], in [9] and in assay [10] was “inactive” in each case.
On to `CCCc1c(OCCCCc2nn[nH]n2)ccc(C(C)=O)c1O`, for which the Potency result in assay [1], in [2], in assay [3], in [4], in assay [5] and in [6] was “inactive” in each case. Also, the Potency result in [8], in [9] and in [10] was “inactive” throughout.
As to `NC(CSCC(=O)O)C(=O)O` (centres undefined), the Potency result in assay [1], in assay [2], in assay [3], in assay [4], in [5] and in [6] was “inactive” each time. Moreover, the Potency entry in assay [7], in [8], in assay [9] and in assay [10] was “inactive” each time.
Consider `O=S(=O)(O)NC1CCCCC1`, for which the Potency entry in [1], in assay [2], in assay [3], in [4], in assay [5] and in assay [6] was “inactive” each time. Further, the Potency entry in [7], in [8], in assay [9] and in assay [10] was “inactive” each time.
Consider `C[C@H]1O[C@@H](n2cc(F)c(=O)[nH]c2=O)[C@H](O)[C@@H]1O`, for which the Potency result in [1], in [2], in assay [3], in assay [4], in [5] and in [6] was “inactive” in each case. The Potency result in [7], in [8], in assay [9] and in [10] was “inactive” in each case.
Regarding `NCC(=O)CCC(=O)O`, the Potency entry in [1], in assay [2], in [3], in [4], in assay [5] and in assay [6] was “inactive” each time. The Potency entry in [7], in assay [8], in [9] and in [10] was “inactive” each time.
On to `NS(=O)(=O)c1cc2c(cc1Cl)NC(CSCc1ccccc1)=NS2(=O)=O`, for which the Potency result in assay [1], in assay [2], in assay [3], in assay [4], in assay [5] and in assay [6] was “inactive” throughout. Further, the Potency entry in assay [7], in [8], in assay [9] and in assay [10] was “inactive” in each case.
For the compound `CC1=C(/C=C/C(C)=C/C=C/C(C)=C/C(=O)O)C(C)(C)CCC1`, the Potency entry in assay [1], in assay [2], in assay [3], in assay [4], in assay [5] and in assay [6] was “inactive” each time. The Potency result in assay [7], in assay [8], in [9] and in assay [10] was “inactive” each time.
Turning to `Nc1nc2c(ncn2CCC(CO)CO)c(=O)[nH]1`, the Potency result in [1], in assay [2], in assay [3], in [4], in assay [5] and in assay [6] was “inactive” each time. For the same compound, the Potency entry in assay [7], in assay [8], in assay [9] and in [10] was “inactive” each time.
As to `O=C(O)CN1C(=O)c2cccc3cccc(c23)C1=O`, the Potency result in assay [1], in [4], in assay [5], in assay [6], in assay [7] and in assay [8] was “inactive” in each case. Besides, the Potency result in assay [9] and in assay [10] was “inactive” in each case.
On to `CSc1ccc2c(c1)N(CCC1CCCCN1C)c1ccccc1S2` (centres undefined), for which the Potency in assay [2] is 11.2 µM (active); in assay [3], 7.08 µM (active); in assay [4], 8.91 µM (active); in assay [5], 10 µM (active); in assay [8], 12.6 µM (active); in assay [9], 8.91 µM (active). In [10], the Potency is 10 µM (active).

These data come from PubChem BioAssay (NCATS).
